Experimental data reported in PubChem BioAssay (Tox21).
Results filed as inconclusive are left out. Entries that show only a call come without a potency. Calls of active or inactive are those of the source. The call rests on the fitted dose curve; in most records, active means well fitted cell-killing curve with a large enough effect in the repeat runs; inconclusive means weak or mixed curves, or effect the other way; inactive means flat fitted curve, though single readings scatter.

experiment: cAMP Responsive Elements (CRE) small molecule antagonists, cell-based qHTS assay: qHTS cell viability counter screen (AID 2060913); conditions: CRE-bla HEK293T viability, CellTiter-Glo luminescence, 5 h; series mostly up to 92.4 µM; further: nearly all actives have a fitted effect of over 40% in size
Excerpt: U.S. Tox21 Program National Center for Advancing Translational Sciences [NCATS] Division of Preclinical Innovation [DPI] U.S. Environmental Protection Agency [EPA] National Institutes of Environmental Health Sciences [NIEHS] National Toxicology Program [NTP] U.S. Food and Drug Administration [FDA] Tox21 Assay Overview: CREB (cyclic-AMP Responsive Element Binding Protein) is a cellular transcription factor. It binds to certain DNA sequences called cAMP Responsive Elements (CRE) and regulates the transcription of the genes. […] This cell line can be used to find agonists/antagonists of the cyclic AMP signaling pathway. The activation of the report gene under culture conditions can be detected by fluorescence intensity. This cell line has been used to screen the Tox21 10K compound library to identify agonists that induce oxidative stress. The cytotoxicity of the Tox21 compound library against the CRE-bla cell line was tested in parallel by measuring the cell viability using CellTiter-Glo assay (Promega, Madison, WI) in the same wells.
Tox21 Assay Protocol Summary: CRE-bla Hek 293T cells were suspended in assay medium (DMEM containing 10% dialyzed FBS, 0.1 mM NEAA, 1 mM sodium pyruvate and 25 mM HEPES) and dispensed at 2,000 cells/4 uL /well into 1536-well black wall/clear bottom plates using a Multidrop Combi (ThermoFisher Scientific, Waltham, MA) dispenser. After the assay plates were incubated at 37 C/5% CO2 for 18 hrs, 23 nL of compounds dissolved in DMSO, positive controls or DMSO only was transferred to the assay plate by a pintool workstation (Kalypsys, San Diego, CA), followed by addition of 1 uL of 1.25uM NKH477 (0.25 uM as final concentration) in assay medium using a Flying Reagent Dispenser (Aurora Discovery, San Diego, CA). The plates were incubated at 37 C and 5% CO2 for 3 hrs. Then 1 uL of LiveBLAzer B/G FRET substrate (Invitrogen, Carlsbad, CA) was added to each well using Bioraptr Flying Reagent Dispenser (FRD, Aurora Discovery, San Diego, CA). The plates were incubated at room temperature for 2 h, then fluorescence intensities were measured using an Envision plate reader (PerkinElmer, Shelton, CT) at Excitation 405nm, Emission 460nm and 530nm. The % activity was determined from the ratio of 460nm/530nm. For cell viability readout that measures cytotoxicity, 4 uL /well of CellTiter-Glo reagent was added into the assay plates using Bioraptr FRD. After 30 min incubation at room temperature, the luminescence intensity in the assay plates was measured using a ViewLux (PerkinElmer, Shelton, CT) plate reader.
Potency means the concentration at half of the fitted maximal effect.

Compound	Potency	viability change, negative = cytotoxic
C=CCCCCCCC=C	inactive	
Cc1cc(C)c(N=Nc2c(O)c(S(=O)(=O)O)cc3cc(S(=O)(=O)O)ccc23)cc1C		13% [at 8.39 µM] (inactive)
C[C@@H](N)C(=O)O	inactive	
CCCCCCCCOC(C)=O	inactive	
Cc1cccc2sc(N)nc12	inactive	
OCc1c2ccccc2cc2ccccc12	inactive	
O=C(NO)C1(NS(=O)(=O)c2ccc(Oc3ccc(F)cc3)cc2)CCOCC1	inactive	
O=C(O)CCCCCCC(=O)O	inactive	
Cc1nnc(SCC2=C(C(=O)O)N3C(=O)[C@@H](NC(=O)Cn4cnnn4)[C@H]3SC2)s1	inactive	
O=C(O)c1c2ccccc2cc2ccccc12	inactive	
CC(C)CCCCCCOC(=O)c1ccc(C(=O)OCCCCCCC(C)C)c(C(=O)OCCCCCCC(C)C)c1	inactive	
CC1(C)SC(C)(C)SC(C)(C)S1	inactive	
c1ccc(OCc2ccc(CCCN3CCOCC3)cc2)cc1	inactive	
CCC(=O)OC(C)c1ccccc1 (stereo not given)	inactive	
COc1ccccc1N1CCN(CCCNc2cc(=O)n(C)c(=O)n2C)CC1	inactive	
CCOC(=O)N1CCC(=C2c3ccc(Cl)cc3CCc3cccnc32)CC1	inactive	
[O]=[Mo](=[O])=[O]		13.7% [at 18.9 µM] (inactive)
CC(C=O)Cc1ccc(C(C)(C)C)cc1 (stereo not given)	inactive	
CC(C)(C)C(=O)CC(=O)C(C)(C)C	inactive	
COC(=O)CC(C(C)=O)C(=O)OC (stereo not given)	inactive	

Compound	Potency	viability change, negative = cytotoxic
Nc1cc([N+](=O)[O-])ccc1Cl	inactive	
CC1COc2ccccc2N1 (stereo not given)	inactive	
O=C(CN1CCNCC1)NC1CCCCC1	inactive	
CN1C[C@@H]2C[C@H]1CN2c1cc2c(cc1F)c(=O)c(C(=O)O)cn2C1CC1		-0.602% [at 18.9 µM] (inactive)
COc1ccc2c(c1)c(CC(=O)O)c(C)n2C(=O)c1ccc(Cl)cc1	inactive	
c1cc(CCCc2ccncc2)ccn1	inactive	
C=CC(=O)OCCCCCCOC(=O)C=C	inactive	
Cc1cc(C2CCCCC2)n(O)c(=O)c1	inactive	
CCCCCNCCCCC	inactive	
O=c1cc[nH]cc1	inactive	
CCN(CCCCOC(=O)c1ccc(OC)c(OC)c1)C(C)Cc1ccc(OC)cc1 (stereo not given)	inactive	
CCC(=O)O	inactive	
Cc1ccc(-c2ncc(Cl)cc2-c2ccc(S(C)(=O)=O)cc2)cn1	inactive	
CCSCC	inactive	
CCOc1nc2cccc(C(=O)OC(C)OC(=O)OC3CCCCC3)c2n1Cc1ccc(-c2ccccc2-c2nn[nH]n2)cc1 (stereo not given)	48.5 µM (active)	
CCCOCCOCCOCCO	inactive	
CO[Si](CCCCl)(OC)OC	inactive	
CCc1oc2ccccc2c1C(=O)c1cc(I)c(O)c(I)c1	inactive	
CC/C=C(\C)C=O	inactive	
CC1(C)C(=O)N(Br)C(=O)N1Cl	inactive	
